Inconclusive results are not listed. Activity calls are given as the source filed them. Rule for the calls: active = hit-call score of the fitted dose curve at least 0.9, where 1 is the maximum; inconclusive = response in the unintended direction; inactive = score below 0.9.

This assay can be described thus: ATG_XTT_Cytotoxicity: Cytotoxicity Assessment in the Attagene TRANS-FACTORIAL HepG2 Assay (AID 2283584).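 For AC50: cells exposed to compound for 24 h before reading; active means loss of viability signal versus DMSO baseline.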 As for the experimental part:
ATG_XTT_Cytotoxicity is a cell-based, single-readout assay that uses HepG2, a human liver cell line, with measurements taken at 24 hours after chemical dosing in a 24-well plate.ATG_XTT_Cytotoxicity is one of one assay component(s) measured or calculated from the ATG_XTT_Cytotoxicity assay. It is designed to make measurements of cell number, a form of viability reporter, as detected with […] signals by XTT cytotoxicity assay technology.Data from the assay component ATG_XTT_Cytotoxicity was analyzed into 1 assay endpoint. This assay endpoint, ATG_XTT_Cytotoxicity, was analyzed in the positive analysis fitting direction relative to DMSO as the negative control and baseline of activity. Using a type of viability reporter, loss-of-signal activity can be used to understand changes in the viability. Furthermore, this assay endpoint can be referred to as a primary readout, because the performed assay has only produced 1 assay endpoint. To generalize the intended target to other relatable targets, this assay endpoint is annotated to the cell cycle intended target family, where the subfamily is cytotoxicity.
Human liver HepG2 cells are transiently transfected with multiple reporter transcription units (MRTUs) in 6-well plates using FuGene 6 reagent (Roche; 3 ml FuGene/1 mg DNA). The MRTU constructs are regulated by a cis-regulating element (promoter). […] A major difference between the CIS and TRANS system is that in CIS activities of endogenous TFs are measured, whereas the TRANS assay evaluates changes in activities of exogenous, chimeric NR-Gal4 proteins. […] At the end of 24 hour incubation, total RNA was isolated using TriZol reagent (Invitrogen). The isolated RNA is then reverse-transcribed using oligo(dT) primer and Mo-MLV reverse transcriptase (Invitrogen) with DNAse I (Ambion) treatment for 30 min. The one-tenth of the produced cDNA was amplified by PCR using Taq DNA polymerase (Invitrogen) and two reporter sequence-specific primers. The PCR products were fluorescently labeled by primer extension with 6-arboxyfluorescein (6-FAM) 5'-labeled reporter sequence-specific primer (2 min at 95 C, 20 s at 68 C and 10 min at 72 C) and these products were digested with 5U of HpaI (New England Biolabs) for 2h at 37 C. The fragments were purified using Qiaquick PCR columns (Qiagen), analyzed on an ABI 3130xL genetic analyzer (Applied Biosystems) with peak positions identified by using a set of X-rhodamine (ROX)-labeled MapMarker1000 molecular weight standards (BioVentures). The raw capillary electrophoresis data was processed using Attagraph software (Attagene).
Consider `COc1ccc(Nc2ccccc2)c(C)c1`, for which the compound was classed as inactive. The same measure, in the same setting: to `Fc1c(F)c(F)c(Br)c(F)c1F` belongs “inactive”; to `O=Cc1ccc(F)cc1`, “inactive”; to `CC[C@]12CCCN3CCc4c(n(c5ccccc45)[C@@](O)(C(=O)OC)C1)[C@@H]32`, “inactive”.

With `COc1cc(C=O)ccc1OC(=O)C(C)C`, the outcome was inactive. Still for that read-out and setting: the value for `O=Cc1ccc(Cl)c([N+](=O)[O-])c1` was “inactive”; that for `CC1(C)OC[C@@H]2O[C@@]3(C(=O)O)OC(C)(C)O[C@H]3[C@@H]2O1` was “inactive”. Still for that read-out and setting: the value for `FC1(F)C(F)(F)C(F)(F)C2(F)C(F)(C1(F)F)C(F)(F)C(F)(F)C1(F)C(F)(F)C(F)(F)C(F)(F)C(F)(F)C12F` (stereo not given) was “inactive”.

Turning to `O=C(O)CCCCCCCC(=O)O`, the call was inactive. Still for that read-out and setting: the value for `CN(C)C(=N)N=C(N)N` was “inactive”; that for `CC(=O)c1c(C)cc(C(C)(C)C)cc1C` was “inactive”; that for `CCCCCC=CCC(=O)OC` was “inactive”. Same read-out and setting: the value for `c1cc(C(c2ccc(OCC3CO3)cc2)c2ccc(OCC3CO3)cc2)ccc1OCC1CO1` (stereo not given) was “inactive”; that for `C[C@H]1C[C@@H]2[C@H]([C@@H](O)C[C@@]3(C)[C@H]2CC[C@]3(O)C(=O)CO)[C@@]2(C)C=CC(=O)C=C12` was “inactive”. On the same count and under the same terms, the value for `CCn1c2ccccc2c2cc(N)ccc21` was “inactive”; that for `C/C=C(\C)C(=O)OCc1ccccc1` was “inactive”; that for `Cc1ccc(C=O)s1` was “inactive”. Turning to `CCCCCCCCCOC(C)=O`, the compound was called inactive. On the same count and under the same terms, to `CCCC(C)C=O` (stereo not given) belongs “inactive”; to `CC(C)c1cccc(O)c1`, “inactive”.

Turning to `COc1ccc(NC(=O)CC(C)=O)cc1`, the call was inactive.

For the compound `NNc1nc(-c2ccc(N)cc2)cs1`, the call was inactive. On the same count and under the same terms, the value for `CC(C)=CCC[C@](C)(O)[C@@H]1CC=C(C)CC1` was “inactive”; that for `O=[N+]([O-])c1ccc(C=Cc2ccc([N+](=O)[O-])cc2S(=O)(=O)O)c(S(=O)(=O)O)c1` was “inactive”.

In the case of `Sc1nc(S)nc(S)n1`, the compound was classed as inactive. Still for that read-out and setting: the value for `Nc1cccc(S(=O)(=O)c2cccc(N)c2)c1` was “inactive”.

In the case of `Cc1ncc([N+](=O)[O-])n1C`, the result was inactive.

For `O=C(Oc1ccccc1)c1ccc(O)cc1`, the call was inactive. The same measure, in the same setting: to `OCc1cccnc1` belongs “inactive”; to `CCCCCCCCCCC(CO)CCCCCCCC` (stereo not given), “inactive”; to `c1ccc2c(c1)c1cccc3ccc4cccc2c4c31`, “inactive”. With `CCCCc1ccc(N)cc1`, the call was inactive. Turning to `CCCCCCOC(=O)CCCCC`, the compound was called inactive. As for `Cc1ccc2ccccc2n1`, the call was inactive.

For `CCCCCCCCCCCCCOS(=O)(=O)O`, the concentration at half-maximal activity (AC50) was 148 µM (active). For the compound `Clc1cccc(Cl)n1`, the call was inactive. Same read-out and setting: the value for `CCc1c(C)cc(N)c(CC)c1N` was “inactive”; that for `CC(C)[C@@H]1CC[C@@H](C)CC1=O` was “inactive”. Consider `CC1CCC(C(C)CS)CC1S` (stereo not given), for which the AC50 was 152 µM (active). As for `CC(=O)[C@H]1CC[C@H]2[C@@H]3CC=C4C[C@@H](O)CC[C@]4(C)[C@H]3CC[C@]12C`, the outcome was inactive.

The values are drawn from PubChem BioAssay (EPA / NIEHS).
